# In all, about 4,100 compounds went through this assay and about 1,600 (39%) were called active. Roughly 25% stayed inconclusive and do not appear here. Calls come from the whole dose curve; as a rule, active = well fitted inhibition curve with a large enough effect; inconclusive = small, poorly fitted or top-dose-only effect; inactive = no such curve, though single readings can be large or run the other way. This is one part of the list. Where a call stands in place of a potency, no number is given.
# Assay: qHTS Validation assay for Inhibitors of Plasmodium falciparum Dd2 growth in vitro; note: nearly all actives have a fitted effect of over 70% in size
# Details: P. falciparum Dd2 in RBCs, SYBR Green growth, 72 h; series mostly up to 28.7 µM
# Method in brief: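 P. falciparum Dd2-infected red blood cells (2.5% hematocrit, 0.3% parasitemia) grown 72 h at 37 °C under 5% O2 with compounds in a titration, 29 uM to 0.5 nM final. Growth read as SYBR Green-1 fluorescence after ~16 h lysis; artesunate 300 nM as positive control.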
# Potency is the fitted concentration of half-maximal effect.
row,SMILES,Potency
1,Cc1nn2c(c1-c1ccccc1[S+](C)(=O)[O-])N(Cc1ccc(C(=O)O)s1)CCC2,7.69 µM (active)
2,CC(=O)Nc1cccc(-c2cn(C)c(=O)n3cc(COc4ccccc4)nc23)c1,inactive
3,COC[C@@H]1CN(Cc2cn[nH]c2-c2ccccc2)C[C@H]1c1nc(C)no1,inactive
4,O=C(O)CC1(CC(=O)N2CCN3C(=O)N(Cc4ccccc4)C(=O)[C@H]3C2)CCCC1,inactive
5,CCOC(=O)c1ccc2c(c1)N(C(CC)C(=O)Nc1ccccc1OC)C(=O)c1ccccc1S2 (stereo unspecified),9.44 µM (active)
6,CCOc1ccc(C(=O)Nc2cc(C)on2)cc1,inactive
7,Cc1ccc(-n2nc3c(=O)n(CCCC(=O)NCc4ccccc4F)nc(C)c3c2C)cc1,inactive
8,OC(CNCC1CCCO1)Cn1c2ccc(Cl)cc2c2cc(Cl)ccc21 (stereo unspecified),1.19 µM (active)
9,CCN(CC)CC(O)COc1ccccc1C(=O)CCc1ccccc1 (stereo unspecified),1.5 µM (active)
10,COc1ccc(CCNC(=O)CC(c2ccccc2OC)c2c[nH]c3ccccc23)cc1OC (stereo unspecified),13.3 µM (active)
11,Cc1cn2nc(C(=O)N3CCC(C(=O)NCCc4ccccc4)CC3)cc2c(=O)[nH]1,inactive
12,Cc1ncc(CO)c(/C=N/NC(=O)c2ccc(O)cc2)c1O,inactive
13,Cc1ccc(C)c(NC(=O)CN(C)C(=O)c2cc3ccccc3o2)c1,13.3 µM (active)
14,Cc1nnc(-c2cc(Nc3cccc(N(C)C)c3)ccn2)n1Cc1ccccc1,inactive
15,Cc1nn(C(=O)CCCC(=O)N2CCCC2c2nc(C3CCOCC3)no2)c2ccccc12 (stereo unspecified),inactive
16,COc1cc(O)c(C(CCN2CCCC(C)C2)c2ccc(N(C)C)cc2)c(OC)c1 (stereo unspecified),1.68 µM (active)
17,COc1ccccc1C(=O)NCc1nnc2c(-c3nc(C4CC4)no3)cccn12,inactive
18,O=C(N/N=C/c1ccccn1)c1cccs1,inactive
19,COc1ccc(-c2ccc3ncc(Nc4ccnc(N5CCOCC5)c4)n3n2)cn1,4.85 µM (active)
20,CCOC(=O)C1=C(C)N=c2s/c(=C/c3ccc(OCC(=O)O)cc3)c(=O)n2C1c1cc(OC)c(OC)c(OC)c1 (stereo unspecified),1.88 µM (active)
21,CC(NC(=O)c1ccc(NC(=O)c2ccco2)cc1)c1ccccc1 (stereo unspecified),inactive

row,SMILES,Potency
1,Cc1ccc(NC(=O)N2CCC(N3C(=O)C4(CCCCC4)C3c3ccncc3)CC2)cc1C (stereo unspecified),7.5 µM (active)
2,COc1ccc(-c2noc(-c3cccn3CC(=O)NC3CCCCC3)n2)cc1F,inactive
3,Cc1csc(Nc2ccc3c(n2)CN(Cc2ccccc2C)C(=O)CO3)n1,19.3 µM (active)
4,CN(C)c1ncc([N+](=O)[O-])cc1C(F)(F)F,inactive
5,O=C(N/N=C/c1ccc(OCc2ccccc2)cc1)c1ccco1,13.3 µM (active)
6,O=C(Nc1ccc(Cl)cc1)Nc1nc(-c2ccccc2O)cs1,6.68 µM (active)
7,CCOC(=O)c1c(NC(=O)/C=C/c2ccc(OCC)cc2)sc2c1CCC2,inactive
8,CC(C)OC(=O)c1cccc(NC(=O)Cn2nnc3sc4c(c3c2=O)CCCC4)c1,inactive
9,Cc1cccc(Cn2nnc3c(=O)[nH]c(C4CCCN(C(=O)c5ccc(C(C)(C)C)cc5)C4)nc32)c1 (stereo unspecified),2.66 µM (active)
10,Cc1ccc(-n2ncc3c(NCc4ccco4)ncnc32)cc1C,15 µM (active)
11,COc1cc(C(=O)NC2CCCc3c2[nH]c2c(Cl)cccc32)cc(OC)c1OC (stereo unspecified),2.11 µM (active)
12,CCCCOc1ccc(NC2=NC3(CCCCC3)N=C(N)N2)cc1,8.41 µM (active)
13,CCc1cccc(NC(=O)N2CCc3nc4cc(-c5ccc(OC)cc5)[nH]n4c(=O)c3C2)c1,inactive
14,COc1cccc([S+](=O)([O-])N2CCC3(CC2)C(=NC2CCCCC2)NC(=O)N3c2cc(F)cc(F)c2)c1,inactive
15,Cc1c(Cl)cccc1Nc1nn2c(=O)c3ccc(C(=O)N(C)Cc4ccccc4)cc3nc2s1,16.8 µM (active)
16,O=C(c1cn[nH]c1)N1CCC(c2nc(CCOCC3CC3)no2)C1 (stereo unspecified),inactive
17,CN(C)CCCn1cnc2c(c1=N)C(c1ccccc1)c1ccc3ccccc3c1O2 (stereo unspecified),3.76 µM (active)
18,O=C1NCCCCCN(C(=O)c2ccsc2)[C@@H]2C[C@@H](C(=O)N3CCc4ccccc4C3)C[C@H]12,inactive
19,COC(=O)COc1ccc(-c2nccc(-c3ccccn3)n2)cc1,inactive
20,Nc1nonc1-n1nnc(C(=O)N/N=C/c2ccc(Br)cc2)c1-c1ccc2c(c1)OCO2,0.422 µM (active)
21,Cc1ccc(NC(=O)c2ccc(NCCCN3CCC(C)CC3)c([N+](=O)[O-])c2)cc1F,6.68 µM (active)

row,SMILES,Potency
1,CCN1CCC(Nc2ccnc3cc(Cl)ccc23)CC1,0.188 µM (active)
2,CCN1CCN(C(=O)c2ccc3c(Cl)c4c(nc3c2)CCCC4)CC1,inactive
3,CNC(=O)[C@@H]1C[C@H](Oc2ccccc2)CN1C(=O)c1cc2ccccc2[nH]1,inactive
4,COc1cc(SC)ccc1C(=O)N[C@H]1CCN2C(=O)N(c3ccc(Cl)cc3)C(=O)[C@@H]2C1,inactive
5,CN1C(=O)[C@H]2CN(Cc3ccc(C#N)cc3)C[C@H]2C1=O,inactive
6,CC(=O)Nc1cc[n+](C(C)C(=O)c2ccc(Br)cc2)cc1 (stereo unspecified),inactive
7,Cc1sc2ncnc(SC(C)C(=O)N3c4ccccc4Sc4ccccc43)c2c1C (stereo unspecified),inactive
8,COc1ccc(C2c3[nH]c4ccccc4c3C[C@H]3C(=O)N(C4CCN(Cc5ccccc5)CC4)CC(=O)N23)cc1OC (stereo partly specified),2.99 µM (active)
9,COc1cc(OC)cc(C(=O)N2CCC(c3nc(C4CCOC4)no3)CC2)c1 (stereo unspecified),inactive
10,Cc1cc(NC(=O)c2cc(-c3ccco3)on2)nn1Cc1ccc(Cl)cc1,8.41 µM (active)
11,CCCN1CCN(C(=O)c2cc3c(s2)CCN(C(=O)c2ccc(F)cc2)C3)CC1,inactive
12,O=C(O)C[C@@H]1CCN(C(=O)C2CCCCC2)C[C@@H]1CCN1CCOCC1,inactive
13,CNC(=O)CCn1ncc2cc(OCc3ccccc3-c3ccccc3OC)ccc21,15.3 µM (active)
14,Cc1cccc(Nc2cc(C)c3c(O)cccc3n2)c1C,4.73 µM (active)
15,COc1ccc(-n2nc3ccc(N)cc3n2)cc1Cl,inactive
16,N#Cc1cccc(C(=O)N2CCCN(Cc3ccncc3)C(c3ccccc3)CC(=O)NCC2)c1 (stereo unspecified),7.5 µM (active)
17,CN1c2cc(C(=O)Nc3ccc(S(N)(=O)=O)cc3)ccc2C(=O)N2CCCCC21 (stereo unspecified),inactive
18,CCCc1noc(-c2ccn3c(CNC(=O)c4cccc(N(C)C)c4)nnc3c2)n1,inactive
19,Cc1cccc(CSc2nn3c(=O)c(C)nnc3s2)c1,inactive

# Reference: PubChem BioAssay AID1347416 (National Center for Advancing Translational Sciences (NCATS), 2020)
